Rows were chosen to be rich in hits. Some 11% of all compounds tested hit in one or more screens of this group.
Sm TGR inh = S. mansoni TGR enzyme inhibition. actives 3% (n = 360,000). Q962Y6. Potency, µM (highest dose often 114 µM), inactives show top-dose activity change, negative = inhibition, actives largely listed as inhibitors. purified TGR, DTNB reduction, TNB absorbance 405 nm. AID 485364; also: % is scaled to controls: 0 for no effect and ±100 for the full control effect; nearly all actives have a fitted effect of over 60% in size
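Kinetic colorimetric format: TGR-catalysed, NADPH-driven DTNB reduction monitored via TNB absorbance. Enzyme dispensed at 20 nM; compound exposure 15 min at room temperature before reaction start.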
NS1 inh = blocks influenza NS1 protein function. Potency, µM (highest dose often 46.1 µM), for the others: at the top dose activity, positive = more growth. actives 0.4% (n = 270,000); calls by dose curve; also: actives are rising curves; nearly all actives have a fitted effect of over 50% in size
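Read-out: OD600 growth recovery of NS1-expressing budding yeast. Cells grown overnight at 30C in -URA glucose medium, washed, resuspended and diluted 1:100 in 2% galactose assay medium, pH 6.0. Same strain lacking NS1 served as positive control.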
Pf growth 96h = P. falciparum growth inhibition at 96 hours. P. falciparum luciferase reporter growth, 96 h. Potency, µM (top dose mostly 28.7 µM), without a hit: at the top dose activity change, negative = inhibition, actives largely listed as inhibitors. actives 6.9% (n = 320,000). AID 504834; also: % is scaled to controls: 0 for no effect and ±100 for the full control effect
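Delayed-death screen, second-generation endpoint: infected erythrocytes, 2% hematocrit, 0.05% parasitemia final; 96 hours at 37 C, 5% CO2; luciferase detection reagent; luminescence decrease equals reduced growth.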
Pf growth 48h = inhibits P. falciparum growth in the first generation, 48 h | AID 504832 | P. falciparum luciferase growth in erythrocytes, 48 h | Potency, µM (highest dose often 28.7 µM), for the others: at the highest dose activity change, negative = inhibition, most hits filed as inhibitors | actives 5.9% (n = 310,000); also: % is scaled to controls: 0 for no effect and ±100 for the full control effect
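Luminescence readout; reporter = integrated firefly luciferase in P. falciparum. RBC culture at 2% hematocrit, 0.1% parasitemia final, 37 C/5% CO2; decreased signal taken as growth inhibition.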
AMA1 RON2 block = AMA1-RON2 (P. falciparum) interaction inhibition; AlphaScreen AMA1-biotinylated RON2 peptide binding; Potency, µM (highest dose often 58.2 µM), for inactives: at the highest dose activity change, negative = inhibition, most hits filed as inhibitors; actives 0.2% (n = 360,000); AID 720542;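 also: 0% = vehicle wells and -100% = peptide control; nearly all actives have a fitted effect of over 45% in size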
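AMA1 (3D7) with his tag at 25 nM final met compounds first, then biotinylated RON2 peptide at 25 nM; detection used donor plus acceptor beads, 10 µg/mL apiece, read by AlphaScreen after 30 min at room temperature.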
Starred values were filed as active, the others as inactive; ? = inconclusive; . = no result shown; [ ] = another dose, or the depositor's remark. Unless noted, calls follow the shape of the dose curve; as a rule, active = well fitted curve in the direction sought with a large enough effect; inconclusive = small, poorly fitted or top-dose-only effect, or another doubt; inactive = no such curve, though single readings can be large; an effect the other way counts as inactive or inconclusive. Potency is read from the fitted curve at half-maximal effect.

SMILES	Sm TGR inh	NS1 inh	Pf growth 96h	Pf growth 48h	AMA1 RON2 block
CCCC1/C(=N/O)CC(c2ccccc2)NC1c1ccccc1 (centres undefined)	9%	.	26%	12µM*	-5%
Cc1ccc(CNC(=O)C2CCN(S(=O)(=O)c3ccc4c(c3)CCCN4C(=O)C3CCC3)CC2)cc1	0%	.	.	.	.
Cc1ccnc(NC(=O)c2cnc(Cl)c(Cl)c2)c1	1%	-12%	24%	50%	-8%
S=c1nc(C2CC2)[nH]c2ccccc12	-14%	-37%	.	-9%	89%
Cc1ccc(NC(=O)/C=N/OCC(=O)NCc2ccccc2Cl)cc1	-8%	-5%	50%	67%	5%
COc1cccc(-n2c(-c3ccco3)nc3nc4ccccc4nc32)c1	0%	6%	3.3µM*	2%	9%
Cc1ccc(-c2nc3c(C)cccn3c2Nc2ccccc2C)s1	8.9µM*	.	.	.	.
COc1cccc(NC(=O)CCNC(=O)Cn2cnc3ccccc3c2=O)c1	-1%	.	.	.	.
COCCN1C(=O)CCC1(C)C(=O)Nc1ccc2ccccc2c1 (centres undefined)	.	.	.	.	7%
CCCCn1cc(S(=O)(=O)c2ccc(C)c(C)c2)c(=O)c2cc(F)c(N3CCN(C)CC3)cc21	2%	.	.	.	.
NC(N)=Nc1ccc2[nH]c3c(c2c1)C[C@@]1(O)[C@H]2Cc4ccc(O)c5c4[C@@]1(CCN2CC1CC1)[C@H]3O5	0.79µM*	-11%	-4%	?	-23%
Cc1ccc(N(CC(C)C)S(=O)(=O)c2nnc(NC(=O)c3ccco3)s2)cc1	12%	.	.	.	.
CCN(CC(=O)Nc1ccc2c(c1)CCC2)Cc1nc2ccccc2c(=O)[nH]1	50µM*	-26%	-24%	-16%	88%
COc1ccc(NC(=O)c2c(NCc3ccc(C)o3)sc3c2CCCCC3)c(OC)c1	2.8µM*	.	.	.	.
Cc1ccc(SCC(=O)N=C2NC(=O)CS2)cc1	-15%	.	?	13%	1%
Cc1occc1-c1nnc(SCC(=O)Nc2c(F)cccc2F)n1C	-2%	.	11%	7%	0%
O=C(CCn1nc(-c2ccccc2)ccc1=O)N1CCOCC1	-9%	-4%	1.3µM*	5%	-9%
CCCCCCCCCC(=O)N[C@H](CN1CCOCC1)[C@H](O)c1ccccc1	.	.	.	.	0%
CC1CN(C(=O)N2CCC(C(=O)NCc3cccs3)CC2)c2cc(Cl)ccc2O1 (centres undefined)	0%	.	.	.	.
Fc1ccc(Nc2nc(Nc3ccc(F)cc3)nc(N3CCOCC3)n2)cc1	-6%	.	.	.	.
CCc1ccc(NC(=O)C2CCCN2c2nn3c(=O)cc(C)nc3s2)cc1 (centres undefined)	-12%	23%	13µM*	-3%	0%
COc1ccc(C(=O)NNC(=O)Cc2nc3nc(C)cc(C)n3n2)cc1	1%	?	49%	7%	132%
CCCCOc1ccc(N(CC(=O)NC2CCCCC2)C(=O)CCC(=O)Nc2ccccn2)cc1	-5%	17%	?	12µM*	4%
CCS(=O)(=O)c1ncc(Cl)c(C(=O)Nc2c(C(=O)Nc3cccc(C)c3)oc3ccccc23)n1	3%	.	.	.	.
Cc1ccc2oc(=O)c3cc(C(=O)N4CCN(C)CC4)sc3c2c1	8%	0%	22%	23%	1%
SMILES	Sm TGR inh	NS1 inh	Pf growth 96h	Pf growth 48h	AMA1 RON2 block
CCOC(=O)C1CCN(C(=O)Cn2c(=O)oc3cc(S(=O)(=O)N4CCC(C)CC4)ccc32)CC1	-6%	.	.	.	.
CNc1cc(-n2nc(C)cc2-c2ccccc2)ncn1	-2%[11.4 µM]	2%	-12%	.	?
Cc1ccc(NC(=O)CSc2nnc(C3CC3)n2N)cc1S(=O)(=O)N1CCOCC1	14%	.	11%	?	14%
COC(=O)C1C/C(=N/NS(=O)(=O)c2ccc(C)cc2)CS1 (centres undefined)	13µM*	-1%	-27%	22%	3%
CN(C)c1ccc(CC2C(=O)Nc3ccccc32)cc1 (centres undefined)	14µM*	-1%	?	?	?
CCc1ccc(Nc2n[n+](-c3ccccc3)c(-c3ccc(SC)cc3)s2)cc1	1%	20%	4.7µM*	?	0%
COC(=O)[C@H]1[C@@H](C)N(Cc2ccccc2)C(=O)N[C@H]1c1ccccc1	.	.	.	.	7%
O=C(CNc1cccc(S(=O)(=O)N2CCCC2)c1)Nc1cccc(F)c1	-6%	.	10µM*	3.7µM*	-7%
CCCCOc1ccc(S(=O)(=O)Nc2cccnc2)cc1	-15%	-10%	2.3µM*	0%	1%
CCCN1CCN(C(=O)c2noc3c2COc2ccc(C)cc2-3)CC1	5µM*	2%	168%	50%	-2%
O=c1c2[nH]c3ccccc3c2nc2n1CCCS2	22%	.	?	67%	7%
CCN(c1ccc(OC)cc1)S(=O)(=O)c1csc(C(N)=O)c1	0%	-1%	?	-20%[0.00184 µM]	-15%
COc1ccc(S(=O)(=O)N2CCC(C(=O)Nc3ccccc3N3CCCCC3)CC2)cc1OC	-5%	10%	8.3µM*	0%	-9%
OC(COCC(F)(F)C(F)(F)C(F)(F)C(F)F)Cn1c2ccccc2c2ccccc21 (centres undefined)	-7%	-78%	-19%	12µM*	1%
O=C(CNS(=O)(=O)c1cccs1)NCCc1ccc(Cl)cc1	0%	-4%	13µM*	6%	-7%
CC1=C(C(=O)OC(C)C)C(C)NC(=O)N1 (centres undefined)	-1%	0%	9.3µM*	0%	5%
O=[N+]([O-])c1ccc(NCCNCCOc2nonc2-c2ccccc2)c([N+](=O)[O-])c1	-14%	.	?	8%	-21%
O=C(COC(=O)c1c(F)cccc1F)Nc1ccccc1OC(F)F	-4%	-11%	15%	2%	-2%
CCOC(=O)C1=C(C)N(c2ccccc2)C(=O)C1CC(=O)O (centres undefined)	?	-4%	12µM*	-27%	11%

High-throughput results as filed in PubChem BioAssay.
